Bioassay records deposited in PubChem by National Center for Advancing Translational Sciences (NCATS).
Rows were chosen to be rich in hits. Some 15% of all compounds tested hit in one or more screens of this group.
HCMV inh: blocks human cytomegalovirus replication | HFF cells, HCMV-luciferase reporter, 72 h; hits give low values | activity change, negative = inhibition, % at 57.5 µM | 4.5% of 410,000 active | AID 1259415; in the data active means activity change below about -60%; inconclusive means no clear call, values can overlap the other calls; inactive means above about -39%; further: on the % scale 0 is the no-effect control and ±100 the full control effect
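Cell-based, HFFs, 1000 cells/well, 16 h 37C; cpds in DMSO + HCMV-luc, MOI 1 PFU/cell; 72 h 37C; OneGlo luminescence after 5 min RT; norm. to buffer vs Salinomycin 10uM.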
SARS PLP yeast: blocks SARS-CoV papain-like protease in a yeast assay; 0.19% of 330,000 active; Potency, µM (series often up to 32.9 µM), without a hit: top-dose activity, positive = growth rescue, actives largely listed as activators; S. cerevisiae expressing SARS-CoV PLpro, growth rescue; AID 485353; calls by dose curve; further: potency means the concentration at half of the fitted maximal effect; 0% is about no effect; nearly all actives have a fitted effect of over 55% in size
Pf growth 48h: inhibits P. falciparum growth in the first generation, 48 h. P. falciparum luciferase growth in erythrocytes, 48 h. Potency, µM (top dose mostly 28.7 µM), inactives show top-dose activity change, negative = inhibition, usual class: inhibitors. 5.9% of 310,000 active; further: potency means the concentration at half of the fitted maximal effect; on the % scale 0 is the no-effect control and ±100 the full control effect
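Luciferase-expressing P. falciparum in infected erythrocytes (2% hematocrit, 0.1% parasitemia final) in RPMI 1640/0.5% Albumax were exposed to compound for 48 hours at 37 C, 5% CO2; growth read as luminescence.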
HCV inh: blocks hepatitis C virus. Potency, µM (top dose mostly 41.8 µM), without a hit: at the top dose activity change, negative = inhibition, hits mostly inhibitors. Huh7.5.1 HCVcc-Cre infection, luciferase reporter, 44 h. 3.4% of 340,000 active; further: potency means the concentration at half of the fitted maximal effect; on the % scale 0 is the no-effect control and ±100 the full control effect
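Infectious HCV cell culture screen: compound-treated cells (1,000/well, pre-plated 4 h) are infected with HCVcc-Cre at roughly 0.5 moi and grown 44 h. Infection is quantified by luciferase signal after 15 min substrate incubation at room temperature.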
Pf growth 96h: P. falciparum growth inhibition at 96 hour, primary screen for plastid delayed-death inhibitors. P. falciparum luciferase reporter growth, 96 h. 6.9% of 320,000 active. AID 504834. Potency, µM (titrated, usually from 28.7 µM), for inactives: at the highest dose activity change, negative = inhibition, most hits filed as inhibitors; further: potency means the concentration at half of the fitted maximal effect; on the % scale 0 is the no-effect control and ±100 the full control effect
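Erythrocytes infected with luciferase-expressing P. falciparum were dispensed at 2% hematocrit and 0.05% parasitemia (final), then incubated with compounds 96 hours at 37 C in 5% CO2. Luminescence after detection reagent addition reported growth.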
Sm TGR inh: blocks Schistosoma mansoni thioredoxin glutathione reductase; purified TGR, DTNB reduction, TNB absorbance 405 nm; Potency, µM (series often up to 114 µM), inactives show at the highest dose activity change, negative = inhibition, usual class: inhibitors; 3% of 360,000 active; AID 485364; further: potency means the concentration at half of the fitted maximal effect; on the % scale 0 is the no-effect control and ±100 the full control effect; nearly all actives have a fitted effect of over 60% in size
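Kinetic colorimetric format: TGR-catalysed, NADPH-driven DTNB reduction monitored via TNB absorbance. Enzyme dispensed at 20 nM; compound exposure 15 min at room temperature before reaction start.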
* hit, by the source's call; ? = inconclusive; / = no result given; ! = repeats disagree; [ ] = another dose, or the depositor's remark. Unless noted, the call rests on the fitted dose curve; in most records, active means well fitted curve in the direction sought with a large enough effect; inconclusive means small, poorly fitted or top-dose-only effect, or another doubt; inactive means no such curve, though single readings can be large; an effect the other way counts as inactive or inconclusive.

SMILES	HCMV inh	SARS PLP yeast	Pf growth 48h	HCV inh	Pf growth 96h	Sm TGR inh
CC(C)(C)OC(=O)N1CCC(c2c(C(=O)NCc3ccc4c(c3)OCO4)cnn2-c2ccc(F)cc2F)CC1	0	/	/	/	/	-1%
CCCCCCN1C[C@H](n2cc(C3CC3)nn2)[C@@H](O)C[C@@H]1c1ccc(Cl)cc1	-7	/	/	/	/	/
CC1=C(CC/C(C)=N/NC(N)=S)C(C)(C)CCC1	-24	14µM*	?	25µM*	-22%	-14%
CC(CCc1ccc(O)cc1)NC1c2ccccc2-c2ccccc21 (stereo unspecified)	-11	3%	15µM*	11%	?	7%
CCOc1cc(/C=N/NC(=O)c2ccccn2)ccc1OC(=O)c1ccc(F)cc1	16	1%	-10%	21%	149%	50µM*
CC1CCCCN1S(=O)(=O)c1ccc(N(C(=O)c2cnccn2)C(C(=O)NC2CCCC2)c2cccs2)cc1 (stereo unspecified)	?	4%	13µM*	?	?	4%
COc1ccc(-c2oc3ccccc3c2C#Cc2cncn2C)cc1	5	6%	0.59µM*	2.8µM*	0.66µM*	-19%
O=C(NCc1ccccn1)[C@@H]1CCCN1C(=O)[C@@H]1CCCN1	-7	/	/	/	/	/
Cc1ccccc1CS(=O)(=O)CCC(=O)NCc1ccccn1	-11	-5%	18%	17%	35%	-28%
C=C1CCC2[C@](C)(CO)[C@H](O)CC[C@@]2(C)[C@@H]1/C=C/C1=CCOC1=O (stereo partly specified)	-17	-1%	1%	?	1%	?
NC(=O)C[n+]1cccc2ccccc21	30	3%	1%	14%	62%	-8%
CN(C)S(=O)(=O)c1ccc(C(=O)Nc2cc(S(=O)(=O)Nc3ccccc3Cl)ccc2N2CCCCC2)cc1	-27	-14%	2.3µM*	?	1.3µM*	1%
CCCNC(=O)c1ccccc1NC(=O)c1ccccc1N(C)S(C)(=O)=O	16	-6%	-1%	-2%	9%	6%
CN(c1ccccc1)C1CCCCC1NS(=O)(=O)c1ccc(Cl)cc1 (stereo unspecified)	-24	-85%	6.6µM*	?	?	-22%
CN(C)S(=O)(=O)c1cc(C(=O)NCc2ccccc2)c(Cl)cc1Cl	3	0%	-4%	13µM*	47%[1.15 µM]	6%
O=C(NCCN1CCOCC1)c1cnn2c(-c3ccccc3)cc(-c3ccccc3)nc12	10	-3%	?	11µM*	10µM*	0%
COc1ccc([C@H]2NC(=O)C[C@@H]2C(=O)N2CCOCC2)cc1	-11	/	/	/	/	/
Nc1c(-c2ccccc2)c(CSc2nc3ccccc3[nH]2)nn1-c1cccc(Cl)c1	-95*	-7%	-31%	?	?	-9%
C[C@]12c3[nH]c4ccccc4c3CCN1C(=O)C(CC(=O)NCC13CC4CC(CC(C4)C1)C3)C[C@@H]2C(=O)N1CCOCC1 (stereo partly specified)	-38	1%	/	?	/	/
Cc1cccc(Cn2c(CN3CCN(Cc4ccccc4)CC3)nc3c2c(=O)[nH]c(=O)n3C)c1	-27	-2%	6.6µM*	10µM*	1.9µM*	-22%
Clc1cccc2c1Sc1ccccc1CC2N1CCNCC1 (stereo unspecified)	?	-42%	?	10µM*	10µM*	3%
O=C(NNC(=O)c1cc(-c2ccc(Cl)cc2)nc2ccccc12)c1csc(N2CCOCC2)n1	32	1%	?	?	-14%	-3%
C[C@@H]1c2cccc(O)c2C(O)=C2C(=O)[C@@]3(O)C(O)=C(C(N)=O)C(=O)[C@@H](N(C)C)[C@@H]3[C@@H](O)[C@@H]21	/	/	7.6µM*	/	1.5µM*	/
C=CCNc1nc(NC(C)(C)CO)nc(OCC)n1	-3	5%	4%	1%	7.4µM*	0%
COCCOC(=O)c1c(C)n(C)c2ccc(OC(=O)N3CCOCC3)cc12	53	8%	-4%	7%	?	4%
SMILES	HCMV inh	SARS PLP yeast	Pf growth 48h	HCV inh	Pf growth 96h	Sm TGR inh
COc1ccc(CN2CCNC(=O)C2CC(=O)N(C)CCC2CCOCC2)cc1OC (stereo unspecified)	26	-8%	8%	16%	?	?
COC(=O)c1c(N2C(=O)Nc3ccccc3N2O)sc(C)c1C	-35	4%	4%	15%	5.2µM*	0%
O=C(CN1C(=O)NC2(CCCC2)C1=O)OCCOc1ccc(Br)cc1	-34	1%	40%	0%	36%	1%
CC1=C(C#N)C(C(F)(F)F)(C(F)(F)F)N=C(c2ccco2)N1	-14	2%	-6%	-14%	8.3µM*	-8%
COc1ccc(C)cc1NC(=O)CSc1ccc(-c2ccco2)nn1	?	-8%	-10%	10µM*	?	?
OCCC1CN(Cc2cnc(-c3ccccc3)s2)CCN1Cc1ccccc1 (stereo unspecified)	?	2%	-22%	?	12µM*	17%
O=C(O)C1NCCc2ccccc21 (stereo unspecified)	34	7%	?	19%	25%	-3%
CC(=O)CC(=O)NC(=NC1CCCCC1)Nc1nc(C)cc(C)n1	51	1%	?	11µM*	/	7%
Cc1ccccc1-n1nnnc1SCC(=O)c1c(N)n(C2CC2)c(=O)[nH]c1=O	-4	-2%	6%	4%	?	-8%
CC1CN(CCCCSc2ccccc2)CC(C)O1 (stereo unspecified)	9	-3%	0%	9%	4%	-22%
Cc1nn(CC(O)COc2ccc3c(c2)CCC3)c(C)c1C (stereo unspecified)	-17	-3%	4%	?	/	-3%
CC(C)OC(=O)CCC1(C(=O)O)CCC(=O)NC1 (stereo unspecified)	-20	2%	1.3µM*	20%	/	3%
C=C(C1=CCN(S(=O)C(C)(C)C)[C@@H]1CCO)c1ccccc1 (stereo partly specified)	29	/	/	14%	/	/
CCOc1ccc(C(=O)NC(=S)Nc2cccc(S(=O)(=O)NC3=NCCC3)c2)cc1	-17	-2%	49%	14µM*	95%	-4%
Cc1ccc(/C=C/C(=O)C2C(=O)c3ccccc3C2=O)cc1	121	-21%	1.7µM*	?	?	-26%
Cc1oc(-c2cccs2)nc1CS(=O)CC(=O)NC1CCCCCC1 (stereo unspecified)	11	-7%	/	1%	-19%	18µM*
COc1ccc(OC)c(/C=C/c2ccnc3ccccc23)c1	-98*	/	/	?	/	/
CN(C)S(=O)(=O)c1ccc(C(=O)Nc2ccc(F)cc2F)cc1	28	-6%	12%	0%	15%	3%
Cc1cccc(C)c1OCc1cc(C(=O)N2CCC(c3ccncc3)CC2)no1	?	-13%	-1%	7.9µM*	-19%	-21%
COC(=O)c1cc(C)ccc1OCc1ccc([N+](=O)[O-])cc1	15	1%	40%	3%	34%	6%
